Only some compounds are listed: those with a hit (about 2% of all), similar ones and a draw of the others.
EWS-Fli inh: EWS/Fli transcriptional activity inhibition; actives 0.67% (n = 350,000); AID 651661; A673 NR0B1-luciferase reporter, viability-normalised; inhibition, % at 12.6 µM;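 active = mean inhibition of at least 50% after viability correction, with every replicate also passing that limit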;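 also: firefly luciferase signal divided by Alamar Blue viability fluorescence both relative to DMSO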
Shn3 3UTR inh: inhibitors of Schnurri-3 3'UTR reporter in osteoblasts; Clone20 osteoblast Shn3 3'UTR firefly luciferase, 24 h; inhibition, % at 12.5 µM; actives 0.52% (n = 360,000);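 active = mean inhibition of at least 75% with every replicate also reaching 75%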
KKLEB tox: reduces viability of KKLEB cystic fibrosis airway cells. KKLEB CF airway cells viability, ATPlite luminescence, overnight; hits give low values; cells stimulated with P. aeruginosa culture filtrate. activity change (cytotoxicity), % at 5 µM. actives 0.36% (n = 360,000). AID 602141;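 active = corrected activity change at or below -50% at 5 µM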
CF NFkB block: blocks PAF-induced NF-kB reporter in cystic fibrosis cells. KKLEB NF-kB-GFP reporter, GFP fluorescence overnight. inhibition, % at 5 µM. actives 0.86% (n = 360,000). AID 588850;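 active = at least 50% inhibition at 5 µM, scaled per plate between neutral and stimulator controls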;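 also: PAF is a Pseudomonas aeruginosa culture filtrate used as stimulus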
PAX8 reporter: PAX8 transcriptional activity inhibition; actives 1.2% (n = 360,000); AID 652154; RMG-I TPO-luciferase reporter, SteadyGlo, 24 h; inhibition, % at 12.6 µM;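 active = mean replicate inhibition at least 60% with every replicate also reaching 60%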;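 also: luciferase light reporting Pax8 driven TPO promoter activity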
LGR2 antag: inhibitors of bursicon-induced Drosophila LGR2 receptor cAMP signaling; HEK293 LGR2, CRE-luciferase, bursicon-stimulated, 4 h; inhibition, % at 9.99 µM; actives 0.35% (n = 380,000); AID 720647;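 active = drop in luminescence signal, shown as inhibition above about 50% in the replicate tests, limit read from the data, passing the limit was not always enough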;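 also: agonist challenge used bursicon conditioned medium at about half maximal strength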
A number is an active result.

What do the screens show for `COc1ccc(-c2noc(CCC(=O)Nc3cccnc3)n2)cc1`?
EWS-Fli inh: inactive; Shn3 3UTR inh: inactive; KKLEB tox: inactive; CF NFkB block: inactive; PAX8 reporter: inactive; LGR2 antag: inactive

What do the screens show for `Cc1ccc(C2=NN(C(=O)CCl)C(c3cccs3)C2)o1` (centres undefined)?
EWS-Fli inh: inactive; Shn3 3UTR inh: inactive; KKLEB tox: inactive; CF NFkB block: inactive; PAX8 reporter: 65; LGR2 antag: inactive

Results for COc1ccc(S(=O)(=O)Nc2ccc3c(c2)C(=O)N([C@H](C)CO)C[C@@H](C)[C@H](CN(C)S(=O)(=O)c2ccc(F)cc2)OCCCC[C@H](C)O3)cc1 ?
EWS-Fli inh: inactive; PAX8 reporter: 79.0; LGR2 antag: inactive

What do the screens show for `CC1C=CC=CC=CC=CC=CC=CC=CC(OC2OC(C)C(O)C(N)C2O)CC2OC(O)(CC(O)CC(O)C(O)CCC(O)CC(O)CC(=O)OC(C)C(C)C1O)CC(O)C2C(=O)O` (centres undefined)?
Shn3 3UTR inh: inactive; KKLEB tox: inactive; CF NFkB block: 55.2

What do the screens show for `Cc1cc(C)nc(/N=C(\N)Nc2ccc(-c3ccccc3)cc2)n1`?
EWS-Fli inh: inactive; Shn3 3UTR inh: 92; KKLEB tox: inactive; CF NFkB block: inactive; PAX8 reporter: inactive; LGR2 antag: inactive

Results for CCCSc1nnc(CSc2nc3ccccc3s2)n1-c1ccccc1 ?
Shn3 3UTR inh: 87; KKLEB tox: inactive; CF NFkB block: inactive

Results for COCc1cn(CC[C@H]2CC[C@H](NC(=O)Nc3ccccc3)[C@@H](CO)O2)nn1 ?
EWS-Fli inh: inactive; PAX8 reporter: inactive; LGR2 antag: inactive

How did Clc1ccc(Cn2ncc3c(N4CCCCC4)ncnc32)cc1 do in these assays?
KKLEB tox: inactive; CF NFkB block: inactive

How did COc1ccccc1-c1ccc2n(c1=O)C[C@H]1[C@H](CO)[C@@H](C(=O)NCCCN(C)C)N(C(C)=O)[C@@H]21 do in these assays?
EWS-Fli inh: inactive; PAX8 reporter: inactive; LGR2 antag: inactive

Results for COc1ccc(NC(=O)Nc2ccc3c(c2)C(=O)N([C@@H](C)CO)C[C@@H](C)[C@H](CN(C)Cc2ccccc2)OCCCC[C@H](C)O3)cc1 ?
EWS-Fli inh: inactive; PAX8 reporter: inactive; LGR2 antag: inactive

What do the screens show for `O=C(Nc1nc2ccccc2s1)c1ccc([N+](=O)[O-])o1`?
EWS-Fli inh: inactive; Shn3 3UTR inh: inactive; KKLEB tox: inactive; CF NFkB block: inactive; PAX8 reporter: inactive; LGR2 antag: inactive

How did C[C@@H]1CN([C@@H](C)CO)C(=O)Cc2cc(N(C)C)ccc2O[C@H]1CN(C)Cc1ccc(Cl)c(Cl)c1 do in these assays?
EWS-Fli inh: inactive; PAX8 reporter: 71.1; LGR2 antag: inactive

Results for O=C(O)CCCCCCCCc1cn(Cc2ccc(C(=O)c3ccccc3)cc2)nn1 ?
EWS-Fli inh: 54.4; Shn3 3UTR inh: inactive; KKLEB tox: inactive; CF NFkB block: inactive; PAX8 reporter: inactive; LGR2 antag: inactive

How did Cc1ccc(C(=O)N/N=C/c2ccc(-c3cccc(C(F)(F)F)c3)o2)cn1 do in these assays?
EWS-Fli inh: 50; Shn3 3UTR inh: inactive; KKLEB tox: inactive; CF NFkB block: inactive; PAX8 reporter: inactive

What do the screens show for `COC(=O)C[C@H]1CC[C@@H]2[C@@H](COc3ccc(NC(=O)c4cc(C)on4)cc3C(=O)N2C)O1`?
EWS-Fli inh: inactive; PAX8 reporter: inactive; LGR2 antag: inactive

Results for Cc1cc(C(=O)Nc2ccc3c(c2)C(=O)N(C)[C@H]2CC[C@@H](CC(=O)N[C@@H](C)c4ccccc4)O[C@H]2CO3)no1 ?
EWS-Fli inh: inactive; PAX8 reporter: inactive; LGR2 antag: inactive

What do the screens show for `Cc1ccc(C(=O)N/N=C/c2c(O)ccc3ccccc23)cn1`?
EWS-Fli inh: inactive; Shn3 3UTR inh: 94; KKLEB tox: inactive; CF NFkB block: inactive; PAX8 reporter: inactive; LGR2 antag: inactive

How did Nc1nc(Cl)cc(N2CCC(c3cc(-c4ccc(Cl)cc4)n[nH]3)CC2)n1 do in these assays?
EWS-Fli inh: inactive; Shn3 3UTR inh: 81; KKLEB tox: inactive; CF NFkB block: inactive; LGR2 antag: inactive

What do the screens show for `Cn1cnc(CCNC(=O)C[C@@H]2CC[C@@H]3[C@H](COC[C@H](O)CN3C(=O)C3CCCC3)O2)c1`?
EWS-Fli inh: inactive; PAX8 reporter: inactive; LGR2 antag: inactive
